# Mtb UGM inh – Mtb UDP-galactopyranose mutase inhibition | P9WIQ1 | purified UGM, fluorescence polarization probe displacement | inhibition, % at 10 µM | 320,000 tested, 0.06% active | AID 504406; in the data active means inhibition above about 10%, passing the limit was not always enough
# GDH-TPI counter – inhibits GDH-TPI coupling enzymes, artifact for Mtb FBA screen; GDH-TPI coupled enzyme counterscreen, NADH absorbance; inhibition, % at 4.8 µM; 360,000 tested, 1.2% active; in the data active means inhibition above about 30%
# FBA Mtb inh – Mtb fructose-bisphosphate aldolase inhibition; 360,000 tested, 2.3% active; P9WQA3; purified M. tuberculosis FBA, fluorescence read-out; inhibition, % at 1 µM; in the data active means inhibition above about 27%
# Rv3671c inh – inhibits the M. tuberculosis serine protease Rv3671c. P9WHR9. AID 2606. 320,000 tested, 0.048% active. inhibition, % at 5.96 µM; in the data active means inhibition above about 38%;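 further: extracellular domain of Rv3671c used as enzyme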
# Target sequence (P9WHR9 whole entry, looked up, the tested form may be a part): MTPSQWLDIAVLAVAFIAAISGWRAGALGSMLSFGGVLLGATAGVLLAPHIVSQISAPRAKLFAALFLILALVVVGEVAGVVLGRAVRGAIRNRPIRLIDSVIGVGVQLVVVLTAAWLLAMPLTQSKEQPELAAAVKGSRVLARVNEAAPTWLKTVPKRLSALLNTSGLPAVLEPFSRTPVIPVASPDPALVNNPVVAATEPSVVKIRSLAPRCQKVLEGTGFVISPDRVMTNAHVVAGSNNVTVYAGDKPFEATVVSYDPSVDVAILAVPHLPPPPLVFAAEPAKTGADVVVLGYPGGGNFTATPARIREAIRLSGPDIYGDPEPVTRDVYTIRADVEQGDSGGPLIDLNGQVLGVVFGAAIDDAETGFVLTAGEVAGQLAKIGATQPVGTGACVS
# Numbers stand for hits; . = inactive; / = not tested or not shown; + = active, no number. Only some compounds are listed: those with a hit (about 3.5% of all), similar ones and a draw of the others.
SMILES,Mtb UGM inh,GDH-TPI counter,FBA Mtb inh,Rv3671c inh
COc1ccc(CCc2nnc(N)s2)cc1OC,.,.,.,.
Cc1cccc(N=c2oc3cc(O)ccc3cc2C(N)=O)c1,.,.,+,.
Cc1cc(-c2ccc(Cl)cc2Cl)c(C#N)c(=O)[nH]1,.,.,.,.
Cc1cc(C)c(CN2CCN(C(=O)CC[C@H]3O[C@@H](n4ccc(=O)[nH]c4=O)[C@H](O)[C@@H]3O)CC2)c(C)c1,/,/,.,/
CNc1nnc(-c2ccc(OC)cc2)s1,.,.,.,.
C=C(C1=CCN(S(=O)(=O)C(C)(C)C)[C@@H]1CCO)c1ccccc1,/,.,.,/
O=[N+]([O-])c1cc(-c2ccc(/C=N/n3cnnc3)o2)ccc1Cl,.,.,.,.
COc1ccc(CCNC(=O)c2cc3c(=O)n4ccccc4nc3n(CCCN3CCOCC3)c2=N)cc1OC,.,.,.,.
O=C(Nc1cccnc1)c1ccc(COc2cc(Cl)ccc2Cl)o1,.,.,.,.
COc1ccc(-c2c(NC(=O)c3ccco3)oc3ccccc3c2=O)cc1,.,40.2,.,.
Cc1ccc([C@@H]2CC(=O)[C@@H]3CN(S(=O)(=O)c4ccc(C)cc4)[C@H](c4ccccc4)C[C@@H]3N2S(=O)(=O)c2ccc(Cl)cc2)cc1,/,.,.,/
Nc1nc(N)c2[nH]c(-c3ccccc3)nc2n1,.,.,+,/
O=C(NCC1CCCO1)C(=O)N/N=C/c1ccc(O)c(Cl)c1 (centres undefined),.,55,.,.
c1ccc2c(-c3nc4ncccc4o3)cccc2c1,.,.,+,.
COc1cc(/C=N/Nc2ncc(C(F)(F)F)cc2Cl)cc(OC)c1OC,.,31.9,.,.
O=c1[nH]c2cc3c(cc2cc1CN(CCO)S(=O)(=O)c1ccccc1)OCCO3,.,37,.,.
CC(C)c1cccc(-c2ccc3c(c2)S(=O)(=O)c2cccc(C(=O)O)c2C3=O)c1,.,31,.,.
Cn1cc(C(=O)C(=O)N2CCOCC2)c2ccccc21,.,31,.,.
O=C(CCN1C(=O)/C(=C/c2cccs2)SC1=S)Nc1ccc(C(=O)O)c(O)c1,.,.,.,.
O=C(N/N=C/c1ccc(-c2cccc(C(F)(F)F)c2)o1)c1ccccc1O,.,.,.,.
OCC[C@@H]1C[C@@H](O)[C@H](O)[C@@]2(OCCc3ccccc32)O1,.,.,.,.
N#CCCN1CCCN(CCC#N)CCN(CCC#N)CCCN(CCC#N)CC1,.,.,.,.
N#CC(C#N)=C1C=CC=CN1/C(=C\c1ccco1)C(=O)c1ccccc1,.,34,.,.
CC(C)(C)c1cc[n+](-c2[nH]c(=O)sc2/C=N/NC([S-])=Nc2ccccc2)cc1,18.2,36.8,.,.
N=C1/C(=C/c2coc3ccccc3c2=O)C(=O)N=C2SC(c3ccco3)=NN12,.,.,.,.
SMILES,Mtb UGM inh,GDH-TPI counter,FBA Mtb inh,Rv3671c inh
Cc1ccc(CNC(=O)COc2ccc(S(=O)(=O)N3CCOCC3)cc2)cc1,.,.,.,.
c1ccc(C(c2nnnn2C2CCCCC2)N2CCc3ccccc3C2)nc1 (centres undefined),.,.,68.7,.
COc1c(O)ccc(/C=N\NC(=O)c2ccc3c(c2)OCO3)c1[N+](=O)[O-],.,33,.,.
O=C(COc1ccc2c3c(c(=O)oc2c1)CCC3)N1C[C@H]2C[C@@H](C1)c1cccc(=O)n1C2,.,.,.,.
Cc1ccc(-c2cc3nc(NCCc4ccncc4)n(C)c(=O)c3s2)cc1,/,.,.,/
CC(=O)/C(N=Nc1nc2c([nH]1)c(=O)n(C)c(=O)n2C)=C(\C)O,.,.,.,.
CN(C)c1cccc(NC(=O)c2cccc3c(-c4ccc(F)c(F)c4)coc23)c1,/,.,.,/
Cc1ccc(-c2c(C#N)c(N)n(-c3ccccc3)c(=O)c2C#N)cc1,.,40.3,.,.
CCC(C)(C(=O)Nc1ccc(OC)cc1)N(C)C(=O)Cn1nnnc1N (centres undefined),.,.,.,.
O=C(N/N=C/c1ccc(O)cc1)c1cccc(N/N=C/c2ccc(O)cc2)c1,.,36.9,.,.
CCC1(CCC(C)C)SC(N)=NC1=O (centres undefined),/,.,.,/
COc1ccc(/C=N/NC(=S)NC2CCS(=O)(=O)C2)cc1OC (centres undefined),.,41.0,.,.
Cc1cccn2cc(-c3ccc(S(=O)(=O)N4CCOCC4)cc3)nc12,.,.,186.9,.
CC(C)C(=O)Nc1nc(-c2ccc(S(=O)(=O)N3CCOCC3)cc2)cs1,.,.,59,.
Cc1cccc(C(=O)Oc2cccc3c(O)cccc23)c1,.,.,.,.
CCN(CC)CCCNC(=O)c1cc2c(-c3ccc(Cl)cc3)nn(C)c2s1,.,.,.,.
CCOc1ccc(C2C(C(=O)OC)=CN(CCOC)C=C2C(=O)OC)cc1,.,.,+,.
O=[N+]([O-])c1c(Nc2ccccc2O)cc(N2CCOCC2)c2nonc12,.,32.5,.,.
CSc1ccc(C2Nc3cccc4cccc(c34)N2)cc1,.,.,.,.
O=C(NCC1CCCO1)C(=O)N/N=C\c1ccc2c(c1)OCO2 (centres undefined),.,34,.,/
COCCNC(=O)C1CCCN(C(=O)c2cccnc2Oc2ccccc2)CC1 (centres undefined),/,.,.,/
Cc1cc(NC(=O)COC(=O)C2CC(=O)N(c3ccccc3Cl)C2)no1 (centres undefined),.,.,.,.
O=C(NC1CCCC1)c1cc2nc(-c3ccccc3)cc(-c3ccccc3)n2n1,.,.,.,.
COc1ccc([C@H]2CC(=O)C=C(c3ccc4ncccc4c3)C2)cc1OC,.,.,.,.
COC(=O)c1cc2c(-c3ccccc3)cc3ccccn3c-2c1C(=O)OC,.,35.2,.,.
SMILES,Mtb UGM inh,GDH-TPI counter,FBA Mtb inh,Rv3671c inh
Cc1nc(SCc2ccccc2)c([N+](=O)[O-])[nH]1,/,.,.,.
CNc1nnc(-c2ccncc2)s1,.,.,145,.
COc1cccc(/C=N/Nc2nc3ccccc3[nH]2)c1OC,.,.,.,.
COCCN(CC1CCCN(C2Cc3ccccc3C2)C1)C(=O)CCC(F)(F)F (centres undefined),.,.,.,.
CCN1CCN(c2nc(C)nc3c2sc(=S)n3C)CC1,/,35,.,/
C=CCN1C(=O)C2(c3ccccc31)C1CCCC=C1C(C#N)=C(N)C2(C#N)C#N (centres undefined),.,30.6,.,.
COc1cccc(CNc2nc3cc(-c4ccsc4)sc3c(=O)n2C)c1OC,/,.,.,/
O=C1/C(=C/c2ccccc2)CN(C(=O)CCN2CCOCC2)C/C1=C\c1ccccc1,/,37,.,/
CN(C)CCCNC(=O)/C(=C\c1ccc(-c2cccc([N+](=O)[O-])c2)o1)NC(=O)c1ccccc1,.,35,.,.
COc1ccc2nc3ccccc3nc2c1NC(=O)c1ccc(Cl)cc1Cl,37,.,.,.
COc1ccc(S(=O)(=O)NC(C(=O)OCC(=O)Nc2ccc(N3CCOCC3)cc2)C(C)C)cc1 (centres undefined),/,.,.,/
NS(=O)(=O)c1ccc(CCNS(=O)(=O)c2cccc(C(=O)O)c2)cc1,.,.,.,.
Cc1cccn2cc(-c3ccc(S(=O)(=O)N4CCCCC4)cc3)nc12,.,.,135.4,.
Cc1ccc2[nH]c3c(c2c1)CN(C(C)C)CC3,.,.,.,.
CSCC[C@@H](CO)NC(=O)[C@H]1O[C@@H](n2ccc(=O)[nH]c2=O)[C@H](O)[C@@H]1O,/,/,.,/
Cn1c(=O)c2cc(NC(=O)NCCc3ccccc3)ccc2n1Cc1ccc(F)cc1,/,.,185.6,/
